# Test results reported in PubChem BioAssay AID1845226 (National Center for Advancing Translational Sciences (NCATS), 2023).
# Records with an inconclusive call do not appear. Calls of active or inactive are those of the source. Calls come from the whole dose curve; as a rule, active = well fitted inhibition curve with a large enough effect; inconclusive = small, poorly fitted or top-dose-only effect; inactive = no such curve, though single readings can be large or run the other way.
# Assay: Confirmatory fluorescence-based thiol-reactive (MSTI) qHTS assay for identification of artifact compounds
# Details: MSTI thiol-reactivity probe, 1 h; series mostly up to 39.2 µM; activity change, negative = inhibition: at the top concentration
# Method in brief: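 Concentration–response testing used 4 uM MSTI. Signal read at Ex 525/Em 598 nm after one hour in darkness at ambient temperature.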
# Potency is the fitted concentration of half-maximal effect.
SMILES,"activity change, negative = inhibition",Potency
COc1ccc(C2C(C(=O)Nc3ccccc3)=C(C)Nc3c(C(=O)Nc4ccccc4)cnn32)cc1 (stereo unspecified),128% (inactive),–
Cn1cc(CN(C(=O)Nc2ccc(Cl)c(Cl)c2)C2CCCCC2)c2ccccc21,81.3% (inactive),–
COC(=O)c1ccc2nc(C)cc(Nc3ccc(O)cc3)c2c1,-5.75% (inactive),–
O=C(NCCN1CCCCC1)c1ccc(Cn2c(SCc3ccc(F)cc3)nc3cccnc32)cc1,91.6% (inactive),–
Cc1ccc(NS(=O)(=O)c2cc3c(cc2N2CCC2)NC(=O)CC3)cc1C,102% (inactive),–
COCCn1c(=N)c(C(=O)NC2CCCC2)cc2c(=O)n3cc(C)ccc3nc21,27.1% (inactive),–
O=S(=O)(O)c1ccc(N=Nc2c(O)ccc3cc(S(=O)(=O)O)ccc23)cc1,–,6.12 µM (active)
COc1ccccc1N1CCN(S(=O)(=O)c2c(C)nc3sc(C)c(C)n3c2=O)CC1,23.2% (inactive),–
CCOc1ccc(CCNC(=O)c2ccc3c(c2)nc2n3CCOC2)cc1OCC,109% (inactive),–
Cc1cc(C)cc(NC(=O)CSc2oc(-c3cccs3)nc2S(=O)(=O)c2ccccc2)c1,195% (inactive),–
CCCN(C(=O)Cc1c(C(=O)O)[nH]c2ccc(Cl)cc12)c1ccc(OCC)cc1,158% (inactive),–
Cc1cc(N[S+](=O)([O-])c2ccc(NC(=O)Cc3ccc(Cl)nc3)cc2)no1,20.7% (inactive),–
COc1ccc(-c2[nH]ncc2C(=O)NCc2cccc(OC)c2)cc1,51.6% (inactive),–
CCCCCn1c(=O)[nH]c2cc(C(=O)Nc3ccc(F)cc3)ccc2c1=O,188% (inactive),–
Cc1ccc(NC(=O)CCn2cccn2)cc1Cl,17.3% (inactive),–
Cc1ccc(OCCn2c(CCNC(=O)OC(C)(C)C)nc3ccccc32)cc1,-2.7% (inactive),–
